Reference: PubChem BioAssay (Tox21)
Where “and” joins values, the source holds several entries; their conditions need not be identical. Identical values can stand only once. Inconclusive results are not listed. Where a call stands in place of a potency, no number is given. Unmarked numbers belong to inactive results. Calls of active or inactive are those of the source. The call rests on the fitted dose curve; in most records, active means well fitted cell-killing curve with a large enough effect in the repeat runs; inconclusive means weak or mixed curves, or effect the other way; inactive means flat fitted curve, though single readings scatter.

Key:
[1] = cAMP Responsive Elements (CRE) small molecule antagonists, cell-based qHTS assay: qHTS cell viability counter screen (AID 2060913); further: nearly all actives have a fitted effect of over 40% in size
Method in brief: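 Cytotoxicity counter screen multiplexed with the CRE-bla antagonist read: HEK293T cells in DMEM with dialyzed FBS and 25 mM HEPES were treated 3 hrs under 0.25 uM final NKH477, then viability measured by CellTiter-Glo luminescence.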

[2] = cAMP Responsive Elements (CRE) small molecule agonists, cell-based qHTS assay: qHTS cell viability counter screen (AID 2060914); further: nearly all actives have a fitted effect of over 50% in size
Method in brief: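 Cytotoxicity was measured as ATP luminescence (CellTiter-Glo, 30 min at room temperature) in the same wells as the CRE-bla FRET read-out. HEK293T CRE-bla cells had 3 h compound exposure at 37C/5% CO2.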
Potency means the concentration at half of the fitted maximal effect.

COCCOCCOCCOCCOC
Potency [1]: inactive | Potency [2]: inactive

CCCC[O][Al]([O]CCCC)[O]CCCC
Potency [1]: inactive | Potency [2]: inactive

CC(C)COC(=O)/C=C/c1ccccc1
Potency [1]: inactive | Potency [2]: inactive

Cc1c(N(C)CS(=O)(=O)O)c(=O)n(-c2ccccc2)n1C
Potency [1]: inactive | Potency [2]: inactive

COC(=O)CC#N
Potency [1]: inactive | Potency [2]: inactive

C=C(C)C(=O)OCCC(F)(F)C(F)(F)C(F)(F)C(F)(F)C(F)(F)C(F)(F)F
Potency [1]: inactive | Potency [2]: inactive

C[C@H]1COc2c(C3(N)CC3)c(F)cc3c(=O)c(C(=O)O)cn1c23
Potency [1]: inactive | Potency [2]: inactive

CC(O)C1CCCCC1 (stereo not given)
Potency [1]: inactive | Potency [2]: inactive

c1ccncc1
Potency [1]: inactive | Potency [2]: inactive

NCCNCCN
Potency [1]: inactive | Potency [2]: inactive

[O]=[Bi]
viability change, negative = cytotoxic [1]: -2.63% [at 8.39 µM] | activity change, negative = cytotoxicity [2]: -8.94% [at 8.39 µM]

O=c1cccc[nH]1
Potency [1]: inactive | Potency [2]: inactive

c1ccc(CN(CC2=NCCN2)c2ccccc2)cc1
Potency [1]: inactive | Potency [2]: inactive

O=S(=O)(c1ccc(OCc2ccccc2)cc1)c1ccccc1O
Potency [1]: inactive | Potency [2]: inactive

Cc1nc(C2CCCCC2)c(-c2ccc(S(N)(=O)=O)c(F)c2)o1
Potency [1]: inactive | Potency [2]: inactive

CC(C(=O)O)c1cccc(C(=O)c2ccccc2)c1 (stereo not given)
Potency [1]: inactive | Potency [2]: inactive

CN1CCC[C@@H]1c1cccnc1
Potency [1]: inactive | Potency [2]: inactive

CCNC(=O)[C@@H]1CCCN1C(=O)[C@H](CCCN=C(N)N)NC(=O)[C@H](CC(C)C)NC(=O)CNC(=O)[C@H](Cc1ccc(O)cc1)NC(=O)[C@H](CO)NC(=O)[C@H](Cc1c[nH]c2ccccc12)NC(=O)[C@H](Cc1cnc[nH]1)NC(=O)[C@@H]1CCC(=O)N1
Potency [1]: inactive | Potency [2]: inactive

OC12N=C(c3ccccc3)SC1Cc1cc(Cl)ccc12 (stereo not given)
Potency [1]: inactive | Potency [2]: inactive

CC1CCC(C(C)C)C(O)C1 (stereo not given)
Potency [1]: inactive | Potency [2]: inactive

CN(C)CCOCCO
Potency [1]: inactive | Potency [2]: inactive

Cc1ccc(N)nc1
Potency [1]: inactive | Potency [2]: inactive

NC(=S)NC(N)=S
Potency [1]: inactive | Potency [2]: inactive

FC(F)(F)c1ccccc1-n1ccnc1
Potency [1]: inactive | Potency [2]: inactive

COc1cc2c3cc1Oc1cc(ccc1O)C[C@@H]1c4c(cc(OC)c(O)c4Oc4ccc(cc4)C[C@@H]3N(C)CC2)CC[N+]1(C)C
Potency [1]: inactive | Potency [2]: inactive

c1cc(-c2ccncc2)ccn1
Potency [1]: inactive | Potency [2]: inactive

O=C(CCCN1CCC(O)(c2ccc(Cl)cc2)CC1)c1ccc(F)cc1
Potency [1]: inactive | Potency [2]: inactive

C=CC(OCC)OCC
Potency [1]: inactive | Potency [2]: inactive

COC(=O)/C=C(/C)N
Potency [1]: inactive | Potency [2]: inactive

Cc1cc(OCCOCC[N+](C)(C)Cc2ccccc2)ccc1C(C)(C)CC(C)(C)C
Potency [1]: 54.2 µM (active) and 29.8 µM (active) | Potency [2]: 60.8 µM (active) and 26.6 µM (active)

COC(=O)CC(C)CCC=C(C)C (stereo not given)
Potency [1]: inactive | Potency [2]: inactive

CCCC(=O)OCCC(C)CCC=C(C)C (stereo not given)
Potency [1]: inactive | Potency [2]: inactive

O=S(=O)(O)c1ccccc1
Potency [1]: inactive | Potency [2]: inactive

COC(C)CCO (stereo not given)
Potency [1]: inactive | Potency [2]: inactive

CCCCCCCC/C=C\CCCCCCCC(=O)N(C)CC(=O)O
Potency [1]: inactive | Potency [2]: inactive

CCn1cc(C(=O)O)c(=O)c2cc(F)c(N3CCNC(C)C3)c(F)c21 (stereo not given)
Potency [1]: inactive | Potency [2]: inactive

CC(C)=CC(C)(C)C
Potency [1]: inactive | Potency [2]: inactive

COc1cc(C(=O)NS(=O)(=O)c2ccccc2C)ccc1Cc1cn(C)c2ccc(NC(=O)OC3CCCC3)cc12
Potency [1]: inactive | Potency [2]: inactive

Clc1ccccn1
Potency [1]: inactive | Potency [2]: inactive

COc1ccc(C)cc1N
Potency [1]: inactive | Potency [2]: inactive

Cc1nc(-c2ccc(OCC(C)C)c(C#N)c2)sc1C(=O)O
Potency [1]: inactive | Potency [2]: inactive

CN(C)CCN1CCN(c2cccc(Cl)c2)C1=O
Potency [1]: inactive | Potency [2]: inactive

C[C@@H]1C[C@H]2[C@@H]3CCC4=CC(=O)C=C[C@]4(C)[C@@]3(Cl)[C@@H](O)C[C@]2(C)[C@@]1(OC(=O)c1ccco1)C(=O)CCl
Potency [1]: inactive | Potency [2]: inactive

NC(=O)NO
Potency [1]: inactive | Potency [2]: inactive

CC(C)O
Potency [1]: inactive | Potency [2]: inactive

CCCOC(=O)c1c(Cl)c(Cl)c(Cl)c(Cl)c1C(=O)OCCC
Potency [1]: inactive | Potency [2]: inactive

COc1cccc(OC)c1C(=O)O
Potency [1]: inactive | Potency [2]: inactive

CCN=c1cc2oc3cc(NCC)c(C)cc3c(-c3ccccc3C(=O)OCC)c-2cc1C
Potency [1]: 68.3 µM (active) and 50.8 µM (active) | Potency [2]: 68.3 µM (active) and 61.1 µM (active)

O=S1OCCO1
Potency [1]: inactive | Potency [2]: inactive

CN(C)C(=O)C(CCN1CCC(O)(c2ccc(Cl)cc2)CC1)(c1ccccc1)c1ccccc1
Potency [1]: inactive | Potency [2]: inactive
